Screen size: about 2,400 compounds; about 40 (2%) were called active. Inconclusive results (about 1%) are left out.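 Rule for the calls: active = inhibition at or above 60%; inconclusive = inhibition from 0% up to below 60%; inactive = no inhibition observed.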 Only a selection was taken, and actives are over-represented in it overall.
Assay: qHTS Assay for Small Molecule Inhibitors of Mitochondrial Division or Activators of Mitochondrial Fusion: Hit Validation in Malachite Green Assay;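 for inhibition: plate controls were DMSO wells with GTPase for no effect and protein-free buffer wells for full effect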
Conditions: purified GTPase, malachite green phosphate release, A650; active compounds read high
Source text: The budding yeast S. cerevisiae is a powerful system to study mitochondrial fusion. Unlike other organisms, yeast cells without functional mitochondrial DNA (mtDNA) can be propagated and studied as long as they maintain a mitochondrial compartment and are provided with a fermentable carbon source. When mitochondrial fusion is blocked in yeast, mitochondrial tubules rapidly fragment and division continues unopposed. Under conditions where fusion is compromised in mammalian cells, nearly identical changes in mitochondrial structure have been observed. Thus, these findings indicate that steady state mitochondrial structure in cells is a characteristic and specific indicator of fusion activity. Mounting evidence has pointed to a connection between mitochondrial dynamics and apoptosis in mammalian cells. These studies indicate that in mammalian cells mitochondrial dynamics are more integrated into cellular processes than in yeast cells and have evolved not only to distribute the organelle but also to aid in the regulation of cellular homeostasis. Mitochondrial fusion proteins attenuate apoptosis by inhibiting the release of cytochrome c from mitochondria, in part by controlling cristae structures. Thus, small molecules that inhibit mitochondrial fusion may promote apoptosis and potentially act as novel chemotherapeutics and stimulation of apoptosis has become an attractive target of anti-cancer therapies. To identify inhibitors of mitochondrial division, we exploit the growth phenotypes of mitochondrial fusion-defective mutants. The temperature sensitive fusion alleles, such as fzo1-1 and mgm1-5, cause mitochondrial membranes to fragment in cells under non-permissive conditions and cells lose mtDNA, and are unable to grow in the presence of non-fermentable carbon source glycerol. Inhibiting mitochondrial division rescues growth. The hits were tested by the assay provider in a malachite green assay. NIH Chemical Genomics Center [NCGC] NIH Molecular Libraries Probe Production Centers Network [MLPCN] MLPCN Grant: MH081279 Assay Submitter (PI): Jodi M. Nunnari
Malachite Green Reagent Malachite Green carbinol base- Aldrich 229105 Ammonium molybdate - Sigma A7302 For 100 mL Malachite Green reagent in 1N HCl 16 mL conc. HCL + 32 mL H20 = 48 mL 4N HCl 34 mg malachite green base into 40 mL 1N HCl (10 mL 4N HCl + 30 mL H20) 1 g ammonium molybdate in 15 mL 4N HCl Mix Solutions together. Bring up to […] with H2O. Filter using a 0.2 um tissue culture filter unit (has plastic bottle attached) store at 4 masculine C. (Avoid Glassware/Plastics washed in detergent. Mix solutions in 50 mL conical vials.) For 20 uL reaction volume 1.0 uL Test Drug or DMSO: Added first to each well […]: 25 mM Hepes/Pipes pH 7.0 (H/P) 2.0 uL: 50 mM MgCl2 (final 5mM) 2.32 uL: 1 M NaCl (with contributing protein salt, Final = 150mM) 13.4 uL per reaction. Can be mixed in larger volume (Mini Master Mix) 1.6 uL: Protein 7.5 uM or Protein Freezing Buffer. (Final = 0.6uM) After Protein Added to mini Master Mix, 15ul Total Master Mix added to each well with drug. 4 uL: 500 uM GTP (Final = 100uM), Dilute with 25 mM H/P, store on ice. 20 uL Total Volume Make Master Mix: (Calculate desired reactions and add a few for multi-channel pipetting volume). Multiply the number of desired reactions by 13.4 uL for total Mini Master volume. Multiply the number of desired reactions by 1.6 uL for total Protein volume. Mix, and keep on ice until added to wells. Add 15 uL of Master Mix to each reaction well, incubate with drug for 10 min. For Positive (No Drug) controls add 15 uL Master Mix to wells with only 1 uL DMSO. Make PFB (Protein Freezing Buffer) (no Protein) Master Mix. Multiply the number of desired reactions by 13.4 uL for total Mini Master volume. Multiply the number of desired reactions by 1.6 uL for total PFB volume. Mix, and keep on ice until added to wells Add 10 uL of PFBMaster Mix to each Phosphate Standards well, and 15 uL to each negative control well with DMSO. […]

| SMILES | inhibition |
| --- | --- |
| C[C@@]12C(=O)N(Cc3ccccc3)CC(=O)N1[C@H]1c3cc(Cl)ccc3OC[C@@H]1[C@@H]2c1ccccc1 | inactive |
| Cc1ccc2c(=O)cc(C(=O)NCc3ccccc3)oc2c1C | inactive |
| CCOc1ccc(C(=O)CCN2CCCCC2)cc1 | inactive |
| COc1ccc(-c2nnc(NC(=O)c3ccc(F)cc3)o2)cc1 | 63.4% (active) |
| Cc1ccc2nnn(Cc3cccc(C(C)(C)C)c3O)c2c1 | inactive |
| COc1cc2c(cc1NC(=O)CSc1nc3ccccc3[nH]1)oc1ccccc12 | inactive |
| COc1ccc(-c2cc(=O)oc3c(C)c(OC(C)C(C)=O)ccc23)cc1 (stereo not drawn) | inactive |
| Cc1ccc(-c2nnc(NC(=O)c3ccco3)o2)c(C)c1 | 74.4% (active) |
| N#Cc1ccc(-c2ccccc2)nc1SCC(=O)c1cc2ccccc2oc1=O | inactive |
| COCc1nc2sc3c(c2c(=O)[nH]1)CCCC3 | inactive |
| O=C(O)c1ccccc1CSc1nc2ccccc2n1Cc1ccccc1C(=O)O | inactive |
| CC1CCc2nc3ccc(S(=O)(=O)N4CCC(C(=O)NCc5ccccc5Cl)CC4)cc3c(C(=O)O)c2C1 (stereo not drawn) | inactive |
| O=C(Nc1ccc(Cl)c(-c2nc3ccccc3[nH]2)c1)c1ccc2c(c1)OCO2 | inactive |
| CCCc1cc(C(N)=O)c(NC(=O)c2ccoc2C)s1 | 101% (active) |
| CC(=O)Nc1ccc(O)c(-c2nc3ccccc3s2)c1 | inactive |
| Cc1ccc(C)c(NC(=O)c2ccccc2Sc2ccc([N+](=O)[O-])cc2Cl)c1 | inactive |
| Cc1c(Cl)cccc1Nc1nc(N)nc(CSc2nc3ccccc3s2)n1 | inactive |
| CC1=C(C(=O)OCc2ccccc2)C(/C=C/c2ccccc2)NC(=S)N1 (stereo not drawn) | inactive |
| CNc1ccc(Br)cc(C(=O)/C=C/c2ccc(OC)cc2OC)c1=O | 90.1% (active) |
| COc1cccc(C2=CC(=O)C[C@H](c3ccc(Cl)cc3)C2)c1 | inactive |
| COc1cccc(COc2ccc3ccc(=O)oc3c2)c1 | inactive |
| CC(C)n1c(O)c(N=NC(=O)C2COc3ccccc3O2)c2ccccc21 (stereo not drawn) | inactive |
| COc1c(C)cc(Br)cc1C(=O)Nc1cccc(NC(=O)c2ccco2)c1 | inactive |
| CCOc1ccc(CN(C(=O)c2cc3ccccc3oc2=O)C2CC2)cc1 | inactive |
| COc1ccc(S(=O)(=O)N(C(=O)c2ccncc2)c2ccc3oc4c(c3c2)CCCC4)cc1 | inactive |
| CCOC(=O)c1c(CN2CCN(c3ccccc3)CC2)oc2ccc(O)cc12 | inactive |
| O=C(Nc1ccc(Cl)cc1C(=O)Nc1ccccn1)c1ccco1 | inactive |

| SMILES | inhibition |
| --- | --- |
| O=C(/C=C/c1ccco1)Nc1ccc2nn(-c3ccccc3)nc2c1 | inactive |
| CC1CCc2[nH]c3ccc(C(=O)N4CCCC(C(F)(F)F)C4)cc3c2C1 (stereo not drawn) | inactive |
| CCCCC(c1nnnn1CC1CCCO1)N1CCN(c2nc3ccccc3s2)CC1 (stereo not drawn) | inactive |
| CCN(CC)c1ccc(/C=N/NC(=O)c2ccc([N+](=O)[O-])cc2)cc1 | inactive |
| CCCCc1cc(=O)oc2cc(OS(C)(=O)=O)ccc12 | inactive |
| Cc1ccccc1N=C(NOCc1ccccc1)c1nonc1N | inactive |
| COc1ccc(-c2ccc(-c3nc4ccc(C)cn4c3NC3CCCCC3)cc2OC)cc1 | inactive |
| Cc1c(NC(=O)c2cccs2)cccc1-c1nc2ccccc2s1 | 85.9% (active) |
| COc1ccc(Br)cc1/C=C/C(=O)Nc1ccc(C)cc1 | inactive |
| Cc1ccc(C)c(N2CCN(C(=O)CCCn3c(=O)c4cccn4c4cccnc43)CC2)c1 | inactive |
| Clc1ccc(C[n+]2csc3ccccc32)cc1 | 71.7% (active) |
| COc1ccc(C(=O)NC2(C(F)(F)F)NC(=O)N(CCCc3ccccc3)C2=O)c(OC)c1OC (stereo not drawn) | inactive |
| CCCc1ccc(-c2csc(NC(=O)C3=COCCO3)n2)cc1 | inactive |
| CCOC(=O)c1cccc(-c2c(-c3ccccc3)ncc3cc(OC)c(OC)cc23)c1 | inactive |
| CC(Oc1cccc(Cl)c1)C(=O)Nc1nc(-c2ccccn2)cs1 (stereo not drawn) | 68.3% (active) |
| CCOc1ccc(C(=O)Nc2c(C(N)=O)oc3ccccc23)cc1 | inactive |
| CCC(CC)C(=O)Nc1cc(C(=O)OC)ccc1C(=O)OC | inactive |
| Fc1cccc(CNc2ncnc3ccc(-c4ccc5c(c4)OCO5)cc23)c1 | inactive |
| N/C(=N\OC(=O)c1ccccc1Cl)c1ccc(Cl)cc1 | inactive |
| O=c1[nH]c(C2CC2)nc2sc3c(c12)CCCC3 | inactive |
| CCOC(=O)c1n[nH]n2c1nc(=O)c1ccccc12 | inactive |
| CCOC(=O)c1sc(NC(=O)c2ccco2)c(C#N)c1C | inactive |
| O=C(COc1ccc(F)cc1Br)Nc1ccccc1N1CCOCC1 | inactive |
| CCOC(=O)c1c(NC(=O)C(C)OC(=O)C2=COCCO2)sc2c1CCCC2 (stereo not drawn) | inactive |
| CCOC(=O)c1c(NC(=O)COC(=O)Cn2cnc3ccccc32)sc2c1CCC(C)C2 (stereo not drawn) | inactive |
| C/C(N)=C(/C#N)C(=O)COC(=O)C(c1ccccc1)c1ccccc1 | inactive |
